Data published in PubChem BioAssay (NCATS).
Values joined by “and” are separate entries in the source; they are usually repeats but may differ in a detail not shown here. Identical values can stand only once. Records with an inconclusive call do not appear. Active and inactive are the calls of the source. Unless noted, the call rests on the fitted dose curve; in most records, active means well fitted curve in the direction sought with a large enough effect; inconclusive means small, poorly fitted or top-dose-only effect, or another doubt; inactive means no such curve, though single readings can be large; an effect the other way counts as inactive or inconclusive.

Assays:
[1] = Cell Viability - Hek293 (AID 427;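 active means compounds whose dose-response curve shows a full or clear partial loss of cell viability, called from curve shape rather than a numeric limit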;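 further: potency means the concentration at half of the fitted maximal effect; cells exposed to compound for 40 hours at 37 °C before reading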); conditions: qHTS
Outline: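 Luminescent ATP read-out (CellTiter-Glo, 20 min RT) after 40 hr compound exposure at 37 °C in complete medium. Signal normalized to DMSO (basal) and 100 uM tamoxifen (100% inhibition); concentration-response fitted with the standard Hill equation to give AC50.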

[2] = Cell Viability - SK-N-SH (AID 435; calls by dose curve; further: potency means the concentration at half of the fitted maximal effect); conditions: SK-N-SH neuroblastoma cell viability qHTS
Outline: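 qHTS cytotoxicity: CellTiter-Glo ATP luminescence after 40 h compound exposure of human neuroblastoma SK-N-SH cells at 37 °C. AC50 derived by Hill-equation fitting, with DMSO as basal and 100 uM tamoxifen as full inhibition.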

[3] = Cell Viability - N2a (AID 540); conditions: N2a mouse neuroblastoma cell viability; activity change, negative = cytotoxicity: at 92.2 µM (top of the series); further: nearly all actives have a fitted effect of over 45% in size; further: potency means the concentration at half of the fitted maximal effect;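 on activity change, negative = cytotoxicity: plate controls were DMSO alone for no effect and tamoxifen control for full effect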
Outline: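 First, 1500 N2a cells per well incubate 5 hr at 37 °C; next, compounds are added and incubated 40 hr at 37 °C; finally CellTiter-Glo is added and luminescence read after 20 min, with AC50 derived by Hill modeling.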

[4] = Cellular Toxicity (caspase-3) Mesangial (AID 660); conditions: mesangial cells, normalized: DMSO 0%, 100 µM tamoxifen 100%; series mostly up to 91.7 µM;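 further: combined caspase 3 and 7 activity read by Caspase-Glo luminescence; cells exposed to compound for 16 h before the caspase read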
Outline: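 Concentration-response qHTS: compound-induced rise in caspase 3/7 luminescence in human mesangial cells after 16 h, normalized to DMSO and 100 uM tamoxifen controls.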

[5] = Cellular Toxicity (caspase-3) Hek293 (AID 664); conditions: HEK293 caspase-3 activation, DMSO = 0%, 100 µM tamoxifen = 100%; at 92.2 µM (top of the series);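 further: cells exposed to compound for 16 h at 37 °C before readout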
Outline: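 Activation of caspase-3/7 is measured as increased luminescence from cleaved peptide-aminoluciferin substrate in HEK293 cells treated 16 hours at 37 °C. AC50 values come from Hill-equation fits of concentration-response data.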

[6] = Cell Viability - LYMP1-002 - Assay at 16 hr (AID 948); conditions: LYMP1-002 lymphoblastoid cell viability; series mostly up to 92.2 µM;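 further: 0% = DMSO alone and full effect = 92 µM tetraoctylammonium bromide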
Outline: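 ATP luminescence (CellTiter-Glo) was measured after 16 hr compound exposure at 37 C of 2500 lymphoblastoid LYMP1-002 cells per well. Concentration-response curves were fitted with the Hill equation to give AC50.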

[7] = MultiTox-Fluor Cytotoxicity Assay - LYMP1-002 - Dead Cells (AID 960); conditions: LYMP1-002 lymphoblastoid cells, dead-cell protease fluorescence; series mostly up to 46.1 µM;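 further: 0% = DMSO and 100% = tetraoctylammonium bromide; nearly all actives have a fitted effect of over 60% in size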
Outline: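 Acute cytotoxicity in a human lymphoblastoid line is scored as rising dead-cell protease signal after 16 hr exposure at 37 C, measured fluorometrically (485/520).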

[8] = Cell Viability - LYMP2-003 (AID 965); conditions: LYMP2-003 lymphoblastoid cell viability; series mostly up to 92.2 µM;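 further: cells exposed to compounds for 24 h before reading; nearly all actives have a fitted effect of over 50% in size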; further: potency means the concentration at half of the fitted maximal effect;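 on activity change, negative = cytotoxicity: 0% = DMSO only and full effect = 92 µM tetraoctylammonium bromide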
Outline: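 CellTiter-Glo luminescence quantified ATP loss after 24 h compound treatment of LYMP2-003 lymphoblastoid cells at 37 C. Titration series were fitted with the standard Hill equation to give AC50.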

[9] = Cell Viability - LYMP2-024 (AID 988); conditions: LYMP2-024 lymphoblastoid cell viability; series mostly up to 92.2 µM;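 further: cells exposed to compound for 24 hr at 37 °C; nearly all actives have a fitted effect of over 60% in size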; further: potency means the concentration at half of the fitted maximal effect;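 on activity change, negative = cytotoxicity: plate controls were DMSO only for no effect and 92 µM tetraoctylammonium bromide for full effect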
Outline: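 Acute toxicity is measured as concentration-dependent loss of intracellular ATP in a human lymphoblastoid line treated 24 hours at 37 C. Luciferase luminescence quantifies ATP; AC50 values come from standard Hill-equation modelling.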

[10] = Cell Viability - LYMP2-026 (AID 989); conditions: LYMP2-026 lymphoblastoid cell viability, qHTS; series mostly up to 92.2 µM; further: nearly all actives have a fitted effect of over 50% in size; further: potency means the concentration at half of the fitted maximal effect
Outline: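 Concentration-dependent loss of intracellular ATP in human lymphoblastoid cells after 24 hr at 37 C, quantified by luciferase luminescence. AC50 derived from standard Hill equation.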

[11] = Cell Viability - LYMP1-002 - Assay at 24 hr (AID 993); conditions: LYMP1-002 lymphoblastoid cells viability; series mostly up to 92.2 µM; further: on the % scale 0 is the no-effect control and ±100 the full control effect
Outline: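 qHTS, LYMP1-002 lymphoblastoid, 24 h cpd, 37 C, CellTiter-Glo ATP luminescence; AC50 via Hill eq.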

[12] = qHTS assay for small molecule agonists of retinoid X receptor alpha signaling (AID 588544); conditions: HEK293T RXRa-UAS-bla, beta-lactamase reporter, 18 h; 530 nm emission
[13] = biological target: Thyroid hormone receptor beta (Homo sapiens) (UniProt P10828); experiment: qHTS assay for small molecule agonists of thyroid hormone receptor beta signaling (AID 588545; calls by dose curve; further: potency means the concentration at half of the fitted maximal effect;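 on activation: 0% = DMSO only and 100% = 10 nM T3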); conditions: TR-UAS-bla GripTite HEK 293, beta-lactamase ratio, agonist mode, 18 h; series mostly up to 76.7 µM
Thyroid hormone receptor beta (Homo sapiens), sequence (P10828 whole entry, looked up): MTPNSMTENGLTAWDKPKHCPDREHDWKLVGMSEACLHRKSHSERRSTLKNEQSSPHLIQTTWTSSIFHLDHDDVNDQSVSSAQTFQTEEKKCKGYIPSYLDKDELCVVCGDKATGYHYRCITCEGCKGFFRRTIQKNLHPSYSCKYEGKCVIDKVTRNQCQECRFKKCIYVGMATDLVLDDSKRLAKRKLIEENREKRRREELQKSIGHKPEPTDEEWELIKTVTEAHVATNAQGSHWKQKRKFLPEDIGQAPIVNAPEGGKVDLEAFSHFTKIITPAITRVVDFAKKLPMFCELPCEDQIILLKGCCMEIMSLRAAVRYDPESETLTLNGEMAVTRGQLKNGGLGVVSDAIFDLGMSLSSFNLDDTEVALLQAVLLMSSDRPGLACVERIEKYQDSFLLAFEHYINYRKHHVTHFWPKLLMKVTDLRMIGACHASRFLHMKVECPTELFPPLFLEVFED
Outline: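 Efficacy and EC50 values derive from Hill fits of qHTS titration data, normalized to 10 nM T3 and DMSO-only wells. HEK 293 reporter cells were stimulated for 18 hrs at 37 C, with beta-lactamase activity measured by CCF4 fluorescence.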

[14] = biological target: Retinoic acid receptor RXR-alpha (Homo sapiens) (UniProt P19793); experiment: qHTS assay for small molecule antagonists of retinoid X receptor alpha signaling (AID 588546; active means well fitted inhibition curve with a large enough effect in the signal ratio, with a control signal flat, not every such curve was filed as active; the % refers to the signal ratio;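 further: cells stimulated with 9-cis-retinoic acid as agonist; on the % scale 0 is the no-effect control and ±100 the full control effect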); conditions: HEK293T RXRa-UAS-bla, beta-lactamase ratio, antagonist mode
Retinoic acid receptor RXR-alpha (Homo sapiens), sequence (P19793 whole entry, looked up): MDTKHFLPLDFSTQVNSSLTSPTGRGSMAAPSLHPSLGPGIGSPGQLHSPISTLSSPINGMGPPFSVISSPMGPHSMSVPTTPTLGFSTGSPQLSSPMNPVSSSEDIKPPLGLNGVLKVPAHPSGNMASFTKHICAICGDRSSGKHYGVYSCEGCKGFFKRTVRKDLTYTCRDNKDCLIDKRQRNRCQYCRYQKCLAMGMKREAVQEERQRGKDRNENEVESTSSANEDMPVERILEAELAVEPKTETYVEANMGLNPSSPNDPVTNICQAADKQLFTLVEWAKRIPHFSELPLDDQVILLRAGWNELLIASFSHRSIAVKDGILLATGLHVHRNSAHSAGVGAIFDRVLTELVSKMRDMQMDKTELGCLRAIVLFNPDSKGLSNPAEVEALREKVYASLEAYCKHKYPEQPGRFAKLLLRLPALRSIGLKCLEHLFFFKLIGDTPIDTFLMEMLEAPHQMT
Outline: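 Beta-lactamase reporter inhibition, read as CCF4 fluorescence ratio (ex 405, em 460/530 nm) after 2 h at RT. HEK293T UAS-bla cells, 2500/well, were stimulated with 9-cis-RA at 500 or 100 nM final alongside test compound for 18 h at 37 C.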

[15] = biological target: Tumor necrosis factor (Homo sapiens) (UniProt P01375); experiment: qHTS assay to identify small molecules that stimulate Tumor Necrosis Factor-alpha (TNF-alpha) secretion (AID 651757; active means well fitted curve in the direction sought with a large enough effect in the signal ratio; the % refers to the signal ratio; further: 0% is about no effect); conditions: Human cells, HTRF 665/615 ratio; series mostly up to 92.2 µM
Tumor necrosis factor (Homo sapiens), sequence (P01375 whole entry, looked up): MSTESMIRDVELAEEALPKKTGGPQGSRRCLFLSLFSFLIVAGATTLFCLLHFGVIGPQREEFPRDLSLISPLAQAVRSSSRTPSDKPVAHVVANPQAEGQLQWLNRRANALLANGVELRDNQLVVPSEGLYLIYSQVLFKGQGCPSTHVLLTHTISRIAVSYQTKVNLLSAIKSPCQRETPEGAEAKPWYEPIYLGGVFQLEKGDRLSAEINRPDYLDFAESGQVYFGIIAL
Outline: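 Secreted TNF-alpha from compound-treated THP-1 cells (17 hrs, 37 C) was quantified with a homogeneous time-resolved fluorescence antibody assay.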

[16] = biological target: Nuclear receptor ROR-gamma (Homo sapiens) (UniProt P51449); experiment: qHTS assay for small molecule antagonists of the retinoid-related orphan receptor gamma (ROR-gamma) signaling pathway (AID 651802); conditions: ROR-gamma antagonist cell reporter assay; series mostly up to 92.2 µM; further: nearly all actives have a fitted effect of over 60% in size; further: potency means the concentration at half of the fitted maximal effect
Nuclear receptor ROR-gamma (Homo sapiens), sequence (P51449 whole entry, looked up): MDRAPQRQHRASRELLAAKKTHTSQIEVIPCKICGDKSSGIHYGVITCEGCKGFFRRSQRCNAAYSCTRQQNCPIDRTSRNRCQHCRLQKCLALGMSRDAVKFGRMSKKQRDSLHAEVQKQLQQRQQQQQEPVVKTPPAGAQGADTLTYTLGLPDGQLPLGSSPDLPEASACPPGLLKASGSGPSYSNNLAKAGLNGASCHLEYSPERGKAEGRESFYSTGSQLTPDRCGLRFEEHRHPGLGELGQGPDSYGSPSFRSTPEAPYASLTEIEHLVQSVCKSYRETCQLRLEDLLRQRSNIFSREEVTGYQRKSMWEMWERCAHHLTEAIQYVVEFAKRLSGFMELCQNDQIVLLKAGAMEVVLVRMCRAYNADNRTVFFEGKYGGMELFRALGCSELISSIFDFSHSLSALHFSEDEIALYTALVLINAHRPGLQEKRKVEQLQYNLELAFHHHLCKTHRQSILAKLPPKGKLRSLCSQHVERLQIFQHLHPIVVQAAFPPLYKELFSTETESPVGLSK
Outline: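 Antagonism is scored as a fall in luminescence from a RORE-luciferase reporter in CHO cells expressing ROR under a TET-inducible promoter, measured 16hr after doxycycline induction in the presence of compound.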

[17] = qHTS assay for small molecule agonists of the antioxidant response element (ARE) signaling pathway measured by Nrf2-dependant transcriptional activity (AID 720636; active means well fitted curve in the direction sought with a large enough effect in the repeat runs; an effect the other way counts as inactive or inconclusive;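 further: HepG2 cells with an ARE-driven luciferase reporter; % of control where 0% means no effect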); conditions: ARE-luc HepG2, Nrf2 luciferase reporter, 16 h; series mostly up to 92.4 µM
Outline: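 In HepG2 cells engineered with an Nrf2-responsive luciferase gene, ARE induction was quantified as luminescence after 16 hr compound treatment at 37 C.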

[18] = qHTS assay for cell viability of the p53RE-bla HCT-116 cell line (AID 743292); conditions: p53RE-bla HCT-116 viability, ATP luminescence, 16 h; series mostly up to 95 µM; further: on the % scale 0 is the no-effect control and ±100 the full control effect; nearly all actives have a fitted effect of over 55% in size
Outline: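 Intracellular ATP of p53RE-bla HCT-116 cells measured by luciferase luminescence following 16 h compound incubation at 37 C; DMSO-only wells served as vehicle controls.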

[19] = Cellular Toxicity (caspase-3) HepG2 (AID 654); conditions: HepG2 caspase-3 activation, luminescence, 0% = DMSO only, 100% = tamoxifen; series mostly up to 92.2 µM;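 further: cells exposed to compound for 16 hours before reading; 0% = DMSO alone and 100% = caspase signal from 100 µM tamoxifen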
Outline: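 qHTS, HepG2, 1500 cells/well, complete medium; cpd 16 h 37 °C; Caspase-Glo 3/7, 20 min RT; lum. Norm: DMSO vs 100 uM tamoxifen; AC50 Hill fit.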

[20] = MultiTox-Fluor Cytotoxicity Assay - LYMP1-001 - Dead Cells (AID 946); conditions: LYMP1-001 lymphoblastoid cells, dead-cell protease fluorescence; series mostly up to 92.2 µM;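 further: 0% = DMSO and 100% = tetraoctylammonium bromide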
Outline: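 AC50 from Hill fit of concentration-response; data normalized to DMSO (basal) and 15 uM tetraoctylammonium bromide (100%). LYMP1-001 lymphoblastoid cells, 2500/well, 16 hr compound at 37 C; dead-cell protease fluorescence, Ex/Em 485/520.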

OCC(Cl)CCl (stereo not given)
-11.4%: max response [12]
inactive: Potency [1] > 92 µM | Potency [2] > 92 µM | Potency [3] | outcome [4] | caspase-3 activation [5] 1.15% | outcome [6] | Potency [7] | Potency [8] | Potency [9] | Potency [10] | Potency [11] | Potency [13] | max response [14] -4.6% | outcome [15] | Potency [16] | Potency [17] | Potency [18]

Nc1ccc(Oc2ccc(N)cc2)cc1
inactive: Potency [1] > 92 µM | Potency [2] > 92 µM | Potency [3] | outcome [19] | outcome [4] | caspase-3 activation [5] -2.14% | outcome [20] | outcome [6] | Potency [7] | Potency [8] | Potency [9] | Potency [10] | max response [14] 4.6% and -3% | Potency [16] | Potency [17] | Potency [18]
6.59% and -0.644%: max response [12]

Oc1ccc(Cl)c(Cl)c1
-8.76%: max response [12]
inactive: Potency [1] > 92 µM | Potency [2] > 92 µM | outcome [19] | outcome [4] | caspase-3 activation [5] 0.945% | outcome [20] | outcome [6] | Potency [7] | Potency [8] | Potency [9] | Potency [10] | Potency [11] | max response [14] -1% | outcome [15] | Potency [17] | Potency [18]

N#C/C=C/C#N
inactive: outcome [19] | outcome [4] | caspase-3 activation [5] -2.32% | outcome [6] | Potency [7] | Potency [11] | outcome [15]
active: Potency [2] 24.4 µM | Potency [8] 20 µM | Potency [9] 31.6 µM | Potency [10] 39.8 µM | Potency [16] 23.7 µM

N#CCc1ccccc1
-3.72%: max response [12]
inactive: Potency [1] > 92 µM | Potency [2] > 92 µM | Potency [3] | outcome [19] | caspase-3 activation [5] -1.14% | outcome [20] | outcome [6] | Potency [7] | Potency [8] | Potency [9] | Potency [10] | Potency [11] | max response [14] 20.3% | outcome [15] | Potency [16] | Potency [17] | Potency [18]

ClC(Cl)c1ccccc1
1.37%: max response [12]
inactive: Potency [1] > 92 µM | Potency [2] > 92 µM | Potency [3] | outcome [19] | outcome [4] | caspase-3 activation [5] 0.485% | outcome [20] | outcome [6] | Potency [7] | Potency [8] | Potency [9] | Potency [10] | Potency [11] | Potency [13] | max response [14] 0.971% | outcome [15] | Potency [16] | Potency [17] | Potency [18]

C=CCOCC1CO1 (stereo not given)
1.34%: max response [12]
inactive: Potency [1] > 92 µM | Potency [2] > 92 µM | Potency [3] | outcome [19] | outcome [4] | caspase-3 activation [5] 2.83% | outcome [20] | outcome [6] | Potency [7] | Potency [8] | Potency [9] | Potency [10] | Potency [11] | Potency [13] | max response [14] 9.76% | outcome [15] | Potency [16] | Potency [17] | Potency [18]

[C-]1=CC=CC1.[C-]1=CC=CC1.[Cl-].[Cl-].[Ti+4]
inactive: Potency [3] | outcome [19] | outcome [4] | outcome [20] | Potency [7] | Potency [13] | outcome [15] | Potency [18]

CCCCCCCCCCCOC(=O)c1ccccc1C(=O)OCCCCCCCCCCC
-1.51%: max response [12]
inactive: Potency [1] > 92 µM | Potency [2] > 92 µM | Potency [3] | outcome [4] | outcome [20] | outcome [6] | Potency [7] | Potency [8] | Potency [9] | Potency [10] | Potency [11] | Potency [13] | max response [14] -3.34% | outcome [15] | Potency [16] | Potency [17] | Potency [18]

Oc1cc(Cl)c(Cl)c(Cl)c1
inactive: outcome [4] | caspase-3 activation [5] 11.5% | outcome [20] | outcome [6] | Potency [7] | Potency [11] | outcome [15] | Potency [17] | Potency [18]
active: Potency [3] 31.6 µM | Potency [16] 13.3 µM

c1ccc2c(c1)ccc1cc3c(ccc4ccccc43)cc12
active: Potency [13] 39.8 µM
inactive: Potency [16]

c1ccc(P(c2ccccc2)c2ccccc2)cc1
inactive: Potency [1] > 92 µM | Potency [2] > 92 µM | Potency [3] | outcome [19] | outcome [4] | outcome [20] | outcome [6] | Potency [8] | Potency [9] | Potency [10] | Potency [11] | Potency [13] | max response [14] 14.4% | outcome [15] | Potency [16] | Potency [17] | Potency [18]
22.6%: max response [12]

C=CC(=O)OCCO
inactive: Potency [3] | outcome [19] | outcome [4] | caspase-3 activation [5] 2.01% | outcome [20] | outcome [6] | Potency [7] | Potency [10] | Potency [13] | max response [14] 11.3% | outcome [15] | Potency [17]
-8.13%: max response [12]
active: Potency [8] 50.1 µM

CN(C)c1ccc(N=Nc2ccccc2)cc1
inactive: Potency [2] > 92 µM | outcome [19] | outcome [4] | outcome [20] | outcome [6] | Potency [8] | Potency [9] | Potency [10] | Potency [11] | Potency [13] | max response [14] -20.4% | Potency [18]
-0.567%: max response [12]

CCCN(CCC)c1c([N+](=O)[O-])cc(C(F)(F)F)cc1[N+](=O)[O-]
-17.3% and 1.94%: max response [12]
inactive: Potency [1] > 92 µM | Potency [2] > 92 µM | Potency [3] | outcome [19] | outcome [4] | caspase-3 activation [5] 3.06% | outcome [20] | outcome [6] | Potency [7] | Potency [8] | Potency [9] | Potency [11] | Potency [13] | max response [14] 0.285% and -10.3% | outcome [15] | Potency [16] | Potency [17] | Potency [18]
